Abeta rescue – A-beta toxicity reversal in yeast | AID 1347071 | yeast expressing A-beta42, growth rescue, OD600, 48 h; response scale: 0% DMSO, 100% iron-clioquinol control | 0.063% of 410,000 active | Potency, µM (series often up to 46.1 µM), most hits filed as activators; also: nearly all actives have a fitted effect of over 55% in size
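Yeast growth medium received pinned compounds, then yeast cells expressing toxic A-beta were added; plates incubated at 30 C for 48 hr. Growth read as absorbance at 600 nm, normalized to DMSO and equimolar FeCl3 plus clioquinol controls.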
TDP43 rescue – TDP-43 toxicity inhibition in yeast | AID 652104 | Potency, µM (highest dose often 46.1 µM), for inactives: at the highest dose growth rescue (activation), hits mostly activators | 1.8% of 410,000 active | TDP-43 expressing yeast growth rescue, BacTiter-Glo, 24 h; also: % of control where 0% means no effect; nearly all actives have a fitted effect of over 50% in size
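Readout is BacTiter-Glo luminescence of cell growth, so inhibitors register as activators. TDP-43-expressing yeast at OD600=0.02 in galactose medium, after raffinose pregrowth to mid-log, were incubated with compound for 24 hr at 30 deg C.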
FUS suppressor – suppressors of FUS proteinopathy in yeast; S. cerevisiae FUS-expressing, growth rescue, OD600, 24 h; Potency, µM (top dose mostly 76.6 µM), hits mostly activators; 0.24% of 390,000 active; AID 1347120;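 also: plate controls were DMSO vehicle for no effect and reference control for full effect; nearly all actives have a fitted effect of over 55% in size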
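Quantitative HTS measuring growth restoration of FUS-toxic yeast. Galactose-induced cells (OD 0.005) were exposed 24hr at 30C to compounds at several concentrations, then absorbance at 600 nm was recorded.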
aSyn rescue – rescues yeast growth from alpha-synuclein toxicity | 0.14% of 370,000 active | AID 652106 | Yeast expressing alpha-synuclein, growth rescue, BacTiter-Glo, 24 h | Potency, µM (top dose mostly 46.1 µM), inactives show at the top dose growth rescue (activation), most hits filed as activators; also: % of control where 0% means no effect; nearly all actives have a fitted effect of over 65% in size
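Galactose-induced alpha-syn yeast (OD600=0.02, raffinose-pregrown) + pinned cpd, 24 hr, 30 deg C; growth by BacTiter-Glo luminescence. Growth restoration scores as activation.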
* hit, by the source's call; i = inactive; ? = inconclusive; . = not tested or not shown. An excerpt weighted towards active compounds, which were near 2.1% of everything screened. Calls follow the shape of the dose curve; as a rule, active = well fitted curve in the direction sought with a large enough effect; inconclusive = small, poorly fitted or top-dose-only effect, or another doubt; inactive = no such curve, though single readings can be large; an effect the other way counts as inactive or inconclusive. Potency is read from the fitted curve at half-maximal effect.

SMILES | Abeta rescue | TDP43 rescue | FUS suppressor | aSyn rescue
COc1cc(NC(=O)C(c2ccccc2)c2ccccc2)c(C(=O)O)cc1OC | i | 22µM* | i | 1%
COc1ccc(-n2c(SCC(=O)N/N=C(/C)c3cccc(O)c3)nc3ccccc3c2=O)cc1 | . | . | i | .
COc1ccc(NC(=O)COc2ccccc2)cc1Cl | i | 11µM* | i | -8%
C[n+]1cc(C(O)(c2ccccc2)c2ccccc2)n2ccccc21 | . | . | i | .
COc1ccccc1NC(=O)CSc1nc(-c2ccc(C(C)(C)C)cc2)c(C#N)c(=O)[nH]1 | i | 2% | ? | .
CC(=O)c1nnn(-c2nc(C#N)nc(N3CCOCC3)n2)c1C | . | . | . | 2%
CCOC(=O)c1[nH]c2ccccc2c1NC(=O)c1ccccc1OC | i | 25µM* | i | .
Cc1ccccc1CS(=O)(=O)Cc1ccc(C(=O)Nc2c(C)cccc2C)o1 | . | . | i | .
O=C(CCn1cnc2onc(-c3ccc(F)cc3)c2c1=O)N1CCN(c2ccc(F)cc2)CC1 | i | ? | i | .
CCOc1ccc(N/C=C/C(=O)c2ccc(OC)c(OC)c2)cc1 | i | 16µM* | i | ?
O=C(Nc1nc2ccccc2s1)c1cnccn1 | i | 18% | i | -2%
O=C(Nc1cccc([N+](=O)[O-])c1)NC1CCCCN(Cc2cccc(Cl)c2)C1=O (configuration not stated) | . | . | i | .
Cc1ccc(C)c(NC(=O)Cn2nnc(-c3ccncc3)n2)c1 | . | . | i | .
C[C@H](NC(=O)c1ccccc1)C(=O)Nc1nc(-c2ccccn2)cs1 | i | 20% | i | 6%
COc1ccc(C2CC(=O)N(C)c3ccccc3S2)cc1 (configuration not stated) | i | 13µM* | i | 18%
COc1ccc(CCNC(=O)CCN2C(=O)COc3ccc(C)cc32)cc1OC | i | 8.9µM* | ? | 1%
O=C(Nc1nccs1)C(Br)C(Br)c1ccccc1 (configuration not stated) | i | 10µM* | i | 0%
Cc1ccc(N2CCN(C(=O)C(=O)c3cccc([N+](=O)[O-])c3)CC2)cc1 | i | 16µM* | i | -3%
Cc1ccc(C)c2sc(N3CCN(C(=O)C(C)(C)C)CC3)nc12 | i | 35µM* | i | .
Cc1ccc(OCC(=O)N/N=C\c2c(C)[nH]n(-c3ccccc3)c2=O)c([N+](=O)[O-])c1 | ? | 0% | ? | 20µM*
CC1(C)CC(=O)C(CC(=O)NC2CCCc3ccccc32)C(=O)C1 (configuration not stated) | i | 25µM* | i | 0%
COCCn1c(C)cc(C2=NNC(=Nc3ccccc3)SC2)c1C | i | -10% | 10µM* | 1%
CN(C)c1ccc(-c2cc(NC=O)c3ncc(-c4ccc(F)c(Cl)c4)n3c2)cc1 | i | 22µM* | ? | -6%
S=C(Nc1ccccc1Oc1ccccc1)Nc1cccc(Cl)c1Cl | i | 22µM* | . | -6%
CC(Sc1nnnn1C)C(=O)Nc1ccc(Oc2ccccc2)cc1 (configuration not stated) | i | 16µM* | i | 1%
SMILES | Abeta rescue | TDP43 rescue | FUS suppressor | aSyn rescue
CC(C)c1cc(C(=O)N(C2CCCCC2)C2CCCCC2)no1 | . | . | i | .
O=C(Cn1cnc2onc(-c3ccc(F)cc3)c2c1=O)N1CCN(c2ccc(F)cc2)CC1 | i | 35µM* | i | ?
CCCOC(=O)c1cccc(Nc2nc(CCC)cc(=O)[nH]2)c1 | i | 18µM* | ? | .
CC(C)c1c(C(=O)N/N=C/c2ccc3c(c2)OCO3)nnn1-c1nonc1N | i | 11% | i | -6%
COc1ccc(OCCCCn2c(C3CC(=O)N(c4cccc(Cl)c4)C3)nc3ccccc32)cc1 (configuration not stated) | i | 4% | ? | .
C1=C(c2ccccc2)Nc2ncnn2C1c1ccccc1 (configuration not stated) | i | 20µM* | i | -3%
N#Cc1c(NCc2ccccc2)ccnc1Cl | i | 14µM* | i | 15%
Clc1ncc(C#Cc2ccccc2)c2ncncc12 | . | . | . | -73%
CC(C)(C)c1ccc(S(=O)(=O)Nc2noc3ccccc23)cc1 | i | 20µM* | i | -11%
COc1ccc(-c2nc3ccc(NC(C)=O)cc3c(=O)n2Cc2cccc(Cl)c2)cc1COc1ccc(NC(C)=O)cc1 | . | . | . | 2%
CN1CCN(C(c2ccccn2)c2cc(Cl)c3cccnc3c2O)CC1 (configuration not stated) | i | -61% | i | ?
O=C(NCc1ccc(F)c(F)c1)c1cccc2c(-c3cccnc3)coc12 | i | 13µM* | i | 5%
Cc1cccc(C(=O)OCc2cc(=O)n3ccsc3n2)c1 | i | 18µM* | i | .
Cc1ccc(C(C)C)c(OCC(=O)NCC2(N(C)C)CCCCC2)c1 | i | 9% | i | 3%
Cc1nc(-c2ccccc2Cl)sc1C(=O)/C=C/N(C)C | i | 32µM* | i | -64%
Cc1ccc(C)c(OCCC(=O)Nc2ccc3c(c2)OCO3)c1 | i | 11µM* | . | -8%
COC(=O)C[C@@H]1CC[C@H]2[C@@H](COc3ccc(NC(=O)c4ccc(Cl)cc4)cc3C(=O)N2C)O1 | . | . | i | .
CC(=O)Nc1ccc(S(=O)(=O)N(Cc2ccccc2)Cc2ccccc2)cc1 | i | 20µM* | ? | .
Cc1ccnc(NC(=O)c2cc([N+](=O)[O-])cc([N+](=O)[O-])c2)c1 | i | -11% | i | 2%
CC(C)(C)c1ccc(S(=O)(=O)NC(=O)C2(C)CCN2C(=O)C2(c3ccccc3)CC2)cc1 (configuration not stated) | i | 18µM* | i | 7%
CCOc1ccc(Oc2c(Cl)c(Br)nn(Cc3cccc4ccccc34)c2=O)cc1 | . | . | i | .
CC(C)CN1C(=O)[C@]2(CC(=O)N(C)C2c2ccccc2)c2cc(-n3cc(-c4ccccc4)nn3)ccc21 (some centres not stated) | . | . | i | .
COc1ccc(Cl)cc1NC(=O)N1CCC(CN2CCc3ccccc3C2)CC1 | i | 6% | i | .
O=C1C(Cl)=C(N2CCC(C(=O)O)CC2)C(=O)c2ccccc21 | i | 18µM* | i | -1%
Cc1ccc(C)c(CN2C(=O)NC3(CCCCCC3)C2=O)c1 | ? | 22µM* | i | 0%
SMILES | Abeta rescue | TDP43 rescue | FUS suppressor | aSyn rescue
Cn1nc(C(=O)Nc2cccc(C(=O)NC3CC3)c2)c2ccccc2c1=O | i | 8% | i | 6%
O=C(NCc1ccc2c(c1)OCO2)c1cnc2ccccn2c1=O | i | -10% | i | -9%
CC(=O)Nc1ccc(C(CCCc2ccccc2)C2=CCCCC2)cc1 (configuration not stated) | . | . | i | .
O=c1oc2ccccc2c2[nH]ccc12 | i | -19% | i | 7%
COc1ccc(S(=O)(=O)Nc2cccc3c2O[C@H](CN(C)Cc2ccc(-c4ccccc4)cc2)[C@@H](C)CN([C@H](C)CO)C3=O)cc1 | i | -1% | 25µM* | -1%
Nn1c(SCc2ccc([N+](=O)[O-])cc2)nnc1-c1cc(-c2ccccc2)n[nH]1 | . | . | i | .
O=C(Nc1nc2ccc(F)cc2s1)c1ccccn1 | ? | -16% | i | 11µM*
